Assay outcomes from PubChem.
D3 antag – qHTS of D3 Dopamine Receptor Antagonist: qHTS; D3R cells, DiscoveRx beta-arrestin luminescence, antagonist mode; active compounds read low; max response, negative = inhibition, %; 2.5% of 360,000 active; in the data active = max response below about -50%; inconclusive = no clear call, values can overlap the other calls; also: % is scaled to controls: 0 for no effect and ±100 for the full control effect
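Cells expressing the human receptor were seeded at 1500 cells/well, incubated overnight at 37 degrees C in 5% CO2, then exposed to library compounds with dopamine controls for 90 minutes at 37 degrees C before luminescent detection.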
D3 ag – qHTS of D3 Dopamine Receptor Agonist: qHTS; 0.58% of 410,000 active; D3R DiscoveRx beta-arrestin cells, luminescence, 90 min; max activation, %; D(3) dopamine receptor (Homo sapiens), P35462; in the data active = max activation above about 30%; also: 0% is about no effect
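Agonist mode: compounds and dopamine controls were applied to plated cells for 90 min at 37 degrees C after an overnight attachment at 1500 cells/well. Luminescent read-out followed 30 - 60 minutes at room temperature with DiscoveRx detection reagent.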
B2AR arrestin – qHTS assay of beta-arrestin-biased ligands of beta2-adrenergic receptor; Beta-2 adrenergic receptor (Homo sapiens), P07550; AID 492947, 2010; Potency, µM (titrated, usually from 46.1 µM), for the others: at the highest dose activation, usual class: activators; 0.02% of 330,000 active; beta-arrestin recruitment to beta2AR, cell-based reporter; active = well fitted activation curve with a large enough effect; inconclusive = small, poorly fitted or top-dose-only effect;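 also: potency is read from the fitted curve at half-maximal effect; 0% = DMSO controls and full agonism = EC100 isoproterenol or metaproterenol; nearly all actives have a fitted effect of over 65% in size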
TSHR antagonist – Antagonists of the Thyroid Stimulating Hormone Receptor: HTS campaign; TSHR-expressing cells, TSH-stimulated cAMP HTRF, 2 h; active compounds read low; activity change, negative = inhibition, % at 11.5 µM; 0.2% of 330,000 active;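 active = activity change below a set negative limit, meaning inhibition stronger than a set level, cut at about -70% in these data; inconclusive = activity change between two set negative limits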; also: % is scaled to controls: 0 for no effect and ±100 for the full control effect
Target sequence (P16473 whole entry, looked up): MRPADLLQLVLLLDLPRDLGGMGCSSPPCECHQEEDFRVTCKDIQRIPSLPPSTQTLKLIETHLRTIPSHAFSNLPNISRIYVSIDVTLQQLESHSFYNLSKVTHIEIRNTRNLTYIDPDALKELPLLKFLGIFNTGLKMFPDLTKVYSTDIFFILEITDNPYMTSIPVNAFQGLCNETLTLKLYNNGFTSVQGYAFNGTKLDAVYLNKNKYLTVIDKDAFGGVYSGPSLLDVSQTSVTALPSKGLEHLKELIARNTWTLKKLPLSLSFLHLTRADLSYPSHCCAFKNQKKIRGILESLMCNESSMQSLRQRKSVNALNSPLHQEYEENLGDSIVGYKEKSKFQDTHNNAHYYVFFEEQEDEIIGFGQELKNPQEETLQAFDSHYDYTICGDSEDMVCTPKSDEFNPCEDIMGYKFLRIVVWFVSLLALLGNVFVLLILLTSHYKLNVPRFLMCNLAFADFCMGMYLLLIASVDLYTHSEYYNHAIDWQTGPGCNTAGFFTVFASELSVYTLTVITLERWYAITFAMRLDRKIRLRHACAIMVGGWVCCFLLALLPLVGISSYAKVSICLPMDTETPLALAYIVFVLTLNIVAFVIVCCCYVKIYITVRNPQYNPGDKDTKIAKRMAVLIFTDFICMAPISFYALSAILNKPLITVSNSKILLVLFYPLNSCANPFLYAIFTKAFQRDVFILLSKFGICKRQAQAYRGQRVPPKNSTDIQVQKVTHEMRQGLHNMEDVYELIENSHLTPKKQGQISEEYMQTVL
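Read-out is FRET at 665 nm (cryptate excitation 337 nm) from a cryptate-tagged anti-cAMP antibody, competed by cell cAMP against cAMP-d2. Compounds are tested on freshly harvested TSHR cells challenged with 4nM TSH (EC80) for 2 hours at 37 deg C.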
The depositor's hits bear a star; ? = inconclusive; · = not tested or not shown. Compounds with a hit are over-represented: about 2.9% of the library has one in this group of screens.

SMILES	D3 antag	D3 ag	B2AR arrestin	TSHR antagonist
Cc1ccc(C(=O)N/N=C\c2cc3c(cc2Br)OCO3)s1	-66*	-35	0%	-10
O=C(CC(=O)Nc1cccc(Cl)c1)N/N=C\c1ccccc1	3	-5	0%	23
C[C@H](CO)N1C[C@H](C)[C@@H](CN(C)Cc2ccc(Oc3ccccc3)cc2)Oc2c(NC(=O)C3CC3)cccc2C1=O	42	35*	0%	0
CCC(CO)Oc1cc(NC(=O)c2ccc([N+](=O)[O-])cc2)c2ncn(C(C)C)c2c1 (stereo not given)	-61*	2	0%	1
CC1(C)COC2(OC1)C(=O)N(CN1CCOCC1)c1ccccc12	4	2	0%	-10
Cc1csc(N/N=C/c2ccc(O)c([N+](=O)[O-])c2)n1	-54*	-10	-1%	-13
Cc1ccc(Nc2nnc(-c3ccc(C)c(S(=O)(=O)N4CCN(C)CC4)c3)c3ccccc23)c(C)c1	·	7	·	·
COc1cc(/C=C(/C#N)c2ccccc2)ccc1Oc1ccc([N+](=O)[O-])cn1	37	13	0%	-18
Cc1cc(C)n2cc(CSc3nnc(N)s3)nc2n1	-53*	1	0%	3
CCOC(=O)c1ccc(Nc2nc(=O)c3cccnc3s2)cc1	-70*	3	0%	8
CC(=O)N1CCc2cc(CNS(=O)(=O)c3ccccc3C(F)(F)F)ccc21	·	61*	·	·
O=C(Nc1ccccc1)Nc1ccc(Cl)c([N+](=O)[O-])c1	0	-6	0%	-31
CCCCC(=O)Nc1ccc2c(c1)nc(CCN1CCOCC1)n2C	-12	2	0%	-4
Cc1ccc2nc(-c3ccc(C#N)cc3)c(Cc3cccc(Cl)c3)n2c1	-53*	-14	·	·
CCCn1c(CN2CCN(C(=O)OCC)CC2)nc2c1c(=O)n(C)c(=O)n2C	14	127*	-1%	9
COc1cnc(-c2ccccn2)nc1N(C)c1ccccc1	-68*	-22	-1%	2
CCCCCn1c(CN2CCN(C)CC2)nc2c1c(=O)n(C)c(=O)n2C	-6	-5	0%	6
O=C(c1ccc([N+](=O)[O-])cc1[N+](=O)[O-])N1CCCC1	1	1	0%	-2
CCOc1ccccc1NC(=O)Cn1c(=O)nc(-c2ccccc2F)c2cc(Cl)ccc21	·	0	·	·
COC(=O)c1c(NC(=O)c2ccccc2)sc2c1CC(C)(C)NC2(C)C	-26	1	0%	-1
COc1cc(-c2c(C#N)c(N)nc3c2c(C)nn3-c2ccc(C)c(C)c2)cc(OC)c1OC	6	60*	0%	2
O=C(C[C@H]1CC[C@@H](NS(=O)(=O)c2ccccc2)[C@@H](CO)O1)NCc1ccc(Cl)c(Cl)c1	2	5	·	·
CCN1Cc2cccc(C(=O)Nc3ccc(F)cc3)c2C1=O	·	-5	·	·
CCOc1ccccc1CNC(=O)CCc1c(C)nn(-c2ccc(N3CCCC3)nn2)c1C	·	5	·	·
CC(Oc1ccccc1)C(=O)Nc1ccc(C(=O)OCc2cc(=O)n3nc(C4CC4)sc3n2)cc1 (stereo not given)	·	4	·	·
SMILES	D3 antag	D3 ag	B2AR arrestin	TSHR antagonist
CCC(=O)Nc1ccc2c(c1)nc(CCN1CCC(C)CC1)n2C	-20	-14	0%	1
CCN1CCCC1CNC(=O)c1cc2c(OC)cccc2[nH]1 (stereo not given)	-17	-5	-1%	3
COC(=O)c1cccc(-n2c(CCC(=O)O)ccc2-c2ccc(OC)cc2)c1	·	-2	·	·
Cc1ccc(CNC(=O)c2ccc(N3CCC4(CC3)CC(c3ccccc3)=NO4)c(N)c2)cc1	36	34*	0%	7
CCOc1ccc(CCNC(=O)C2CCC(CNS(=O)(=O)c3ccc(Cl)cc3)CC2)cc1OCC (stereo not given)	·	4	·	·
Cc1c(-c2nsc(NC(=O)c3ccccc3)n2)nnn1-c1ccc(C(F)(F)F)c(Cl)c1	·	0	·	·
CCc1ccc(NC(=O)C(C)OC(=O)c2ccc(NS(=O)(=O)c3ccc(C)c([N+](=O)[O-])c3)cc2)cc1 (stereo not given)	-53*	-22	3%	-29
CC(=O)CSc1nc(-c2ccccc2)[nH]c1S(=O)(=O)c1ccc(C)cc1	·	2	·	·
FC(F)(F)c1cnc(NNC(=S)Nc2ccccc2Cl)c(Cl)c1	-75*	-17	-1%	-31
O=C(Cn1c(=O)nc(-c2ccccc2)c2cc(Cl)ccc21)NCCc1ccc(Cl)cc1	·	8	·	·
O=C1c2ccccc2C(=O)N1CC1CCCO1 (stereo not given)	-13	-6	0%	2
CCn1cc(C(=O)NCc2ccc3c(c2)OCO3)c(=O)c2cc(F)c(N3CCN(C)CC3)cc21	-70*	-26	·	·
COc1ccccc1CCC(=O)OCC(=O)c1c(N)n(CC(C)C)c(=O)n(C)c1=O	7	31*	0%	-33
CCCCCCCCN1C(=O)[C@H](CC(=O)NCc2ccccc2)C[C@@]2(C(=O)OC)CCCCC=C12	3	-6	·	·
CCc1ccc(OCC2c3cc(OC)c(OC)cc3CCN2C(=O)Cc2ccc(OC)c(OC)c2)cc1 (stereo not given)	·	6	·	·
Oc1ccccc1C1=NOC(O)(C(F)F)C1 (stereo not given)	-66*	-3	0%	-1
C=CCNc1nc(Nc2ccc(-c3nc4ccccc4o3)cc2)nc(N2CCOCC2)n1	8	33*	0%	-23
CCOC(=O)c1cc(S(=O)(=O)N2CCN(c3cc(Cl)ccc3C)CC2)[nH]n1	·	-21	·	·
Cc1cc(NC(=O)N2CCC(CN3CCOCC3)CC2)ccc1Br	·	4	·	·
COc1ccc(CN2CCN(C(=O)c3ccco3)CC2)cc1OC	-25	45*	-1%	2
O=C(NCC(c1ccco1)N1CCN(c2ccccc2)CC1)C(=O)NC1CCCC1 (stereo not given)	18	9	0%	8
Cc1csc2nc(COC(=O)c3ccccc3NC(=O)c3ccc(F)cc3)cc(=O)n12	·	6	·	·
CCOC(=O)c1c(CN2CCN(C)CC2)oc2ccc(OC)cc12	-57*	-14	0%	2
Cc1cc(N2CCN(c3cccc(C)c3C)CC2)n2nc(C)c(-c3ccc(Cl)cc3)c2n1	·	1	·	·
Cc1cc(C)nc(-n2nc(C)c3c2NC(=O)CC3c2cc(F)ccc2F)n1 (stereo not given)	·	7	·	·
SMILES	D3 antag	D3 ag	B2AR arrestin	TSHR antagonist
CCN(CC)S(=O)(=O)c1ccc(C)c(NC(=O)CNCc2ccccc2OC)c1	-24	33*	0%	12
CCOc1ccc(-c2cc3c(=O)n(CC(=O)NCc4ccc(F)cc4)ccn3n2)cc1	·	-7	·	·
COc1cc(NC(=NS(=O)(=O)c2ccccc2)c2ccccc2)ncn1	-100*	-30	·	·
O=C(NS(=O)(=O)c1ccc2c(c1)OCCO2)c1ccccc1	-85*	2	0%	-9
CCC(C)NC(=O)c1ccc(CN2CCc3ccccc3C2)cc1 (stereo not given)	-66*	-18	0%	-2
CC1(C)Cc2c(sc(NC(=O)c3ccc(C(=O)c4ccccc4)cc3)c2C(N)=O)C(C)(C)N1	-50*	-11	-1%	14
